Experimental data taken from PubChem BioAssay (NCI).
Values joined by “and” are separate entries in the source; they are usually repeats but may differ in a detail not shown here. Equal entries are not always repeated. This is part of a sample that, as a whole, favours compounds with a hit. Of some 83,000 tested, about 20% had one in any assay.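 Activity criterion: percent growth below 10, measured after cells in 96-well plates were exposed to a single compound concentration for 48 hours.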 Values without a mark were called inactive. Active and inactive are the calls of the source.

The compounds below were run on HL-60(TB) leukemia (assay: NCI-60 one-dose screen, 48 h (100 = growth as untreated, 0 = no growth, -100 = all killed)). Conditions: 10 µM unless noted.
For COc1cc2nc(N3CCN(C(=O)C4COc5ccccc5O4)CC3)nc(N)c2cc1OC (stereo not given), the growth was 104% and 103% and 99.9%. With CCN(CC)CCOc1ccc(/C(=C(/C)c2ccccc2)c2ccc(OC(C)=O)cc2)cc1 the growth was 117%. In the case of Cc1cccc(Cl)c1NC(=O)c1ccc2nc(NC(=O)NC3CC(C)(C)NC(C)(C)C3)sc2c1, the growth is reported as 110%. O=C(O)C1C2C=CC(C2)C1C(=O)O (stereo not given) was tested, and the growth was 25.8% and 104%. Compound CN1C(=O)/C(=C/c2cn(-c3ccccc3)nc2-c2ccccc2)SC1=S has a growth of 109%. Work on CCCCCCCCOC(=O)c1ccc(O)c(OC)c1 yielded a growth of 30.9%. For N#Cc1nc(-c2ccccc2)oc1S(=O)(=O)N1CCOCC1, the growth was 5.5% (active). O=C(Nc1ccc2ncnc(Nc3ccc(F)c(Cl)c3)c2c1)c1ccccc1 showed a growth of 82.2%. Work on CCOC(=O)C(C#N)Cc1ccccc1 (stereo not given) yielded a growth of 104%. In the case of O=C1/C(=C/c2cccs2)SC(=S)N1CCCN1CCOCC1, the growth is reported as 90.4%. With CCOC(=O)C1=C(C)N=C2Sc3cc(OC(F)(F)F)ccc3N2[C@H]1c1ccccn1 the growth was 46.9%. O=c1cc(-c2ccccc2)oc2c(O)c(O)ccc12 was tested, and the growth was 59.4%. In the case of O=[N+]([O-])C1C(c2ccccc2)C12c1ccccc1-c1ccccc12 (stereo not given), the growth is reported as -30.6% (active). Work on O=c1c2cccc3c(Nc4ccc(F)cc4)ccc(c32)c2nc3ccccc3n12 yielded a growth of 124%. O=C(Cn1ccc2ccccc21)Nc1ccc(-c2nc3ccccc3s2)cc1 gave a growth of 99.9%.
